Measurements as given in PMC7862700, “An all-to-all approach to the identification of sequence-specific readers for epigenetic DNA modifications on cytosine”.

Tests used:
Test in all cases: DAPPL (digital affinity profiling via proximity ligation, sequencing); 10 mM Tris-HCl pH 7.5, 50 mM NaCl, 1 mM DTT, 4% glycerol, room temperature, 30 min; GST-TFs on glutathione beads, 16-mer random dsDNA library, 0.1% formaldehyde crosslink after washing; high values mean tight binding
Conditions in all cases: protein: recombinant; tags: N-terminal GST; dsDNA, one strand shown
ERF = target: T1, ERF (Homo sapiens, UniProt P50548 1-548)
T1 sequence: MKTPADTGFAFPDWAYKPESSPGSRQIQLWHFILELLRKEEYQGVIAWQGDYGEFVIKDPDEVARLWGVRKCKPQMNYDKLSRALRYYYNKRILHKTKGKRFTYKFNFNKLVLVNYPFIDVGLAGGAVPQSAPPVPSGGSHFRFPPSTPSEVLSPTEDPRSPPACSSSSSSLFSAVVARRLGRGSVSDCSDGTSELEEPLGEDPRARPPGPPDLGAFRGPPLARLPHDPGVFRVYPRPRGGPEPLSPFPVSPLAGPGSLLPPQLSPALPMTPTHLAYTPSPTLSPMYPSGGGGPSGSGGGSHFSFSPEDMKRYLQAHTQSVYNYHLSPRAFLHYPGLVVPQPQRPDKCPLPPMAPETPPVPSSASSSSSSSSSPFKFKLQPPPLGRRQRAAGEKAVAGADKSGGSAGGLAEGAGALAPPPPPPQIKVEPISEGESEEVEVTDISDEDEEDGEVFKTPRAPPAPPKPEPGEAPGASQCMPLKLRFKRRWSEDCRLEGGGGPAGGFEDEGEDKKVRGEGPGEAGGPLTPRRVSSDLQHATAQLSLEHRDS
Method in brief: (§1)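 Sequencing on an Illumina NextSeq500 followed washing, crosslinking with 0.1% formaldehyde, proximity ligation (BsaI/T4 ligase, 1 h, 37 °C) and PCR amplification of pools that had been incubated for 30 min at room temperature with 200 nmole of a random double-stranded 16-mer DNA library in Tris/NaCl/DTT/glycerol buffer. Each pool held DNA-barcoded human transcription factors, expressed in yeast as GST fusions and captured on glutathione beads, plus a tag-only sample. Binding signal is a hexamer's read frequency for a factor divided by its frequency in the tag-only sample.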

ETV3L = target: T2, ETV3L (Homo sapiens, UniProt Q6ZN32 1-361)
T2 sequence: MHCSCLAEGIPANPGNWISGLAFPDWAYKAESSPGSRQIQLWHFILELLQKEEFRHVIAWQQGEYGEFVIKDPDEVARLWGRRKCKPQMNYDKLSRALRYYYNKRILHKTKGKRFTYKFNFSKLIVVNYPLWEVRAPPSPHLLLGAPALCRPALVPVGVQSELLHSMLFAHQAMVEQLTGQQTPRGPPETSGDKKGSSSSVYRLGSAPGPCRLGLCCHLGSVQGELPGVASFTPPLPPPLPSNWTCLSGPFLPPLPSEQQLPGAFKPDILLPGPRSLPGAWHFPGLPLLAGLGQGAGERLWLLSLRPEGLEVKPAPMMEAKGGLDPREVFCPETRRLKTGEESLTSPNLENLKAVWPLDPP
Method in brief: as §1

ETS2 = target: T3, ETS2 (Homo sapiens, UniProt P15036 1-469)
T3 sequence: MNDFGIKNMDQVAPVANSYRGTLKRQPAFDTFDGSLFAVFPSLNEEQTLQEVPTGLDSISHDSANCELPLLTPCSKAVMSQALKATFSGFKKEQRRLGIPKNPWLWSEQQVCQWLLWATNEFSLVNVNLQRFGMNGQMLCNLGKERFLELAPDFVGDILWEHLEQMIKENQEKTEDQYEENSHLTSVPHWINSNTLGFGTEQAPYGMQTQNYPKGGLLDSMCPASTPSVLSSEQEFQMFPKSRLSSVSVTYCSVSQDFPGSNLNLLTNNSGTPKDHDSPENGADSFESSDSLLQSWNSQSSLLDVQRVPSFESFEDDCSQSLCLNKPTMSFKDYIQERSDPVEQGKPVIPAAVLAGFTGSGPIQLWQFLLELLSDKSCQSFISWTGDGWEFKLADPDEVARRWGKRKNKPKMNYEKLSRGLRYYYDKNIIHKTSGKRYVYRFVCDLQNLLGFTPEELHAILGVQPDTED
Method in brief: as §1

SPDEF = target: T4, SPDEF (Homo sapiens, UniProt O95238 1-335)
T4 sequence: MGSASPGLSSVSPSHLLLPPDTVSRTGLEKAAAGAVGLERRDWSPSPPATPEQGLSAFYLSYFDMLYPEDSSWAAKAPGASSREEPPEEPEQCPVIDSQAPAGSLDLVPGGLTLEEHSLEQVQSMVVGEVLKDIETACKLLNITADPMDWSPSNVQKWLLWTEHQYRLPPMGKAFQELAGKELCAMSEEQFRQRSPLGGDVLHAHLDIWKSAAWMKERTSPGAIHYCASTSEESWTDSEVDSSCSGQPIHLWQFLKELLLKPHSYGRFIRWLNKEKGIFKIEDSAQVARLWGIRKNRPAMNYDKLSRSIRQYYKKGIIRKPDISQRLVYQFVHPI
Method in brief: as §1

ETV7 = target: T5, ETV7 (Homo sapiens, UniProt Q9Y603 1-341)
T5 sequence: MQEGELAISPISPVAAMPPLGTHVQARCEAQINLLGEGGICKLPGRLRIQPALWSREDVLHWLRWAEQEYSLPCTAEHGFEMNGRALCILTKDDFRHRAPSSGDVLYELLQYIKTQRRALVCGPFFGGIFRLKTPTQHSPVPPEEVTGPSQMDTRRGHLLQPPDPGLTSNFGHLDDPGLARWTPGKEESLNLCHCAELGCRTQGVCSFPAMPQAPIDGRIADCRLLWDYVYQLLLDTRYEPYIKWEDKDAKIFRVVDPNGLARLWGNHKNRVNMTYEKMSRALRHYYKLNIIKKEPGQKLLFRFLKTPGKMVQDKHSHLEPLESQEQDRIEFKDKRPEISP
Method in brief: as §1

ELF5 = target: T6, ELF5 (Homo sapiens, UniProt Q9UKW6-2 1-255)
T6 sequence: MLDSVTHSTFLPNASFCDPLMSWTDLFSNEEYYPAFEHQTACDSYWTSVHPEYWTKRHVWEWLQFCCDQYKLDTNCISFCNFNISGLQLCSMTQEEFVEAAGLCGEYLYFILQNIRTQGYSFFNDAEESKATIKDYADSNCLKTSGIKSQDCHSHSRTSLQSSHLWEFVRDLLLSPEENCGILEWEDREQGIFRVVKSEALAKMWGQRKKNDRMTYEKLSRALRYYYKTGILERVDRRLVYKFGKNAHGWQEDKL
Method in brief: as §1

ETV3 = target: T7, ETV3 (Homo sapiens, UniProt P41162-2 1-143)
T7 sequence: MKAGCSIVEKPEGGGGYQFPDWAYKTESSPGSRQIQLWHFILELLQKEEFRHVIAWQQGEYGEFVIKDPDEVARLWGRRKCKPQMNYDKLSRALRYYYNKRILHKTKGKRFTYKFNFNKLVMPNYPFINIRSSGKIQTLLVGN
Method in brief: as §1

ETV6 = ETV6 (Homo sapiens, UniProt P41212 1-452)
Method in brief: as §1

Chain of ETV6 (P41212 whole entry): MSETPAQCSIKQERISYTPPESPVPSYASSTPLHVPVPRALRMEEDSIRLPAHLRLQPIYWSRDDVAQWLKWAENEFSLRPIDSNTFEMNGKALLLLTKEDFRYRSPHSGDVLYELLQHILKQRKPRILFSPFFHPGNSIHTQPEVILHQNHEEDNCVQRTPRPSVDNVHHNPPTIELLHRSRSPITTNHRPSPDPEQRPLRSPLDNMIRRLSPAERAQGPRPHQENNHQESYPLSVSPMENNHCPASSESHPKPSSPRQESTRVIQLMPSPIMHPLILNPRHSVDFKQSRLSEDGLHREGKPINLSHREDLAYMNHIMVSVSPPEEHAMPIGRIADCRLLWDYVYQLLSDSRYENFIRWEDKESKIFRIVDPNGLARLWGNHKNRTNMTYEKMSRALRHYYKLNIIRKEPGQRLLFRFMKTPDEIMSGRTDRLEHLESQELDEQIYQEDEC

Sequence | binding signal (ERF) | binding signal (ETV3L) | binding signal (ETS2) | binding signal (SPDEF) | binding signal (ETV7) | binding signal (ELF5) | binding signal (ETV3) | binding signal (ETV6)
TTCTGT | 1.39 fold enrichment (6-mer frequency, TF over GST control) | 1.42 fold enrichment (6-mer frequency, TF over GST control) | 1.29 fold enrichment (6-mer frequency, TF over GST control) | 1.15 fold enrichment (6-mer frequency, TF over GST control) | 1.26 fold enrichment (6-mer frequency, TF over GST control) | 1.29 fold enrichment (6-mer frequency, TF over GST control) | 1.19 fold enrichment (6-mer frequency, TF over GST control) | 1.38 fold enrichment (6-mer frequency, TF over GST control)
ATACTG | 1.14 fold enrichment (6-mer frequency, TF over GST control) | 1.23 fold enrichment (6-mer frequency, TF over GST control) | 1.1 fold enrichment (6-mer frequency, TF over GST control) | 1.18 fold enrichment (6-mer frequency, TF over GST control) | 1.09 fold enrichment (6-mer frequency, TF over GST control) | 1.07 fold enrichment (6-mer frequency, TF over GST control) | 1.12 fold enrichment (6-mer frequency, TF over GST control) | 1.07 fold enrichment (6-mer frequency, TF over GST control)
GAAGCA | 1.24 fold enrichment (6-mer frequency, TF over GST control) | 1.18 fold enrichment (6-mer frequency, TF over GST control) | 1.32 fold enrichment (6-mer frequency, TF over GST control) | 1.33 fold enrichment (6-mer frequency, TF over GST control) | 1.37 fold enrichment (6-mer frequency, TF over GST control) | 1.4 fold enrichment (6-mer frequency, TF over GST control) | 1.36 fold enrichment (6-mer frequency, TF over GST control) | 1.43 fold enrichment (6-mer frequency, TF over GST control)
CTGGGT | 1.07 fold enrichment (6-mer frequency, TF over GST control) | 1.18 fold enrichment (6-mer frequency, TF over GST control) | 1.09 fold enrichment (6-mer frequency, TF over GST control) | 1.08 fold enrichment (6-mer frequency, TF over GST control) | 1.1 fold enrichment (6-mer frequency, TF over GST control) | 1.07 fold enrichment (6-mer frequency, TF over GST control) | 1.07 fold enrichment (6-mer frequency, TF over GST control) | 1.09 fold enrichment (6-mer frequency, TF over GST control)
TCCATC | 1.17 fold enrichment (6-mer frequency, TF over GST control) | 1.31 fold enrichment (6-mer frequency, TF over GST control) | 1.2 fold enrichment (6-mer frequency, TF over GST control) | 1.3 fold enrichment (6-mer frequency, TF over GST control) | 1.2 fold enrichment (6-mer frequency, TF over GST control) | 1.17 fold enrichment (6-mer frequency, TF over GST control) | 1.22 fold enrichment (6-mer frequency, TF over GST control) | 1.13 fold enrichment (6-mer frequency, TF over GST control)
ATTAAG | 1.16 fold enrichment (6-mer frequency, TF over GST control) | 1.09 fold enrichment (6-mer frequency, TF over GST control) | 1.01 fold enrichment (6-mer frequency, TF over GST control) | 1.13 fold enrichment (6-mer frequency, TF over GST control) | 1.12 fold enrichment (6-mer frequency, TF over GST control) | 1.02 fold enrichment (6-mer frequency, TF over GST control) | 1.04 fold enrichment (6-mer frequency, TF over GST control) | 1.11 fold enrichment (6-mer frequency, TF over GST control)
ATTACG | 1.15 fold enrichment (6-mer frequency, TF over GST control) | 1.15 fold enrichment (6-mer frequency, TF over GST control) | 1.29 fold enrichment (6-mer frequency, TF over GST control) | 1.21 fold enrichment (6-mer frequency, TF over GST control) | 1.12 fold enrichment (6-mer frequency, TF over GST control) | 1.12 fold enrichment (6-mer frequency, TF over GST control) | 1.22 fold enrichment (6-mer frequency, TF over GST control) | 1.23 fold enrichment (6-mer frequency, TF over GST control)
GCTCTT | 1.5 fold enrichment (6-mer frequency, TF over GST control) | 1.73 fold enrichment (6-mer frequency, TF over GST control) | 1.41 fold enrichment (6-mer frequency, TF over GST control) | 1.34 fold enrichment (6-mer frequency, TF over GST control) | 1.56 fold enrichment (6-mer frequency, TF over GST control) | 1.52 fold enrichment (6-mer frequency, TF over GST control) | 1.48 fold enrichment (6-mer frequency, TF over GST control) | 1.45 fold enrichment (6-mer frequency, TF over GST control)
